# GPR151 activ = activators of human GPR151, primary screen, cell-based, PathHunter beta-arrestin, luminescence. G-protein coupled receptor 151 (Homo sapiens), Q8TDV0. PathHunter beta-arrestin GPR151 cells. activation, % at 11.2 µM. actives 1% (n = 650,000); in the data active means activation above about 4.9%;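 further: 0% = median of compound wells and 100% = cells with positive control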
# TEAD-YAP inh = TEAD-YAP interaction inhibition, primary screen, TEAD-YAP interaction inhibitor project, luminescence, HEK-TIYL cells; TEAD-Gal4/YAP UAS-luciferase luminescence; inhibition, % at 9.12 µM; actives 1.4% (n = 640,000); in the data active means inhibition above about 32%;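 further: 0% = median of test compound wells and 100% = reference inhibitor wells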
# MITF inh = MITF inhibitors, primary screen, biochemical, AlphaScreen, human; Microphthalmia-associated transcription factor (Homo sapiens), O75030; AlphaScreen MITF homodimerization, bead proximity signal; inhibition, % at 2.6 µM; actives 0.91% (n = 650,000); in the data active means inhibition above about 50%;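 further: 0% = vehicle wells with protein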
# FBW7 act = FBW7 E3 ligase activators, primary screen, biochemical, AlphaScreen, human. AID 1259310, 2017. actives 0.13% (n = 650,000). normalized activity (activation), % at 26.1 µM. AlphaScreen FBW7–phospho-cyclin E peptide binding, activator screen; in the data active means normalized activity above about 1.9%;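 further: purified mutant Fbw7 with reduced substrate affinity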
# Target sequence (Q969H0 whole entry, looked up): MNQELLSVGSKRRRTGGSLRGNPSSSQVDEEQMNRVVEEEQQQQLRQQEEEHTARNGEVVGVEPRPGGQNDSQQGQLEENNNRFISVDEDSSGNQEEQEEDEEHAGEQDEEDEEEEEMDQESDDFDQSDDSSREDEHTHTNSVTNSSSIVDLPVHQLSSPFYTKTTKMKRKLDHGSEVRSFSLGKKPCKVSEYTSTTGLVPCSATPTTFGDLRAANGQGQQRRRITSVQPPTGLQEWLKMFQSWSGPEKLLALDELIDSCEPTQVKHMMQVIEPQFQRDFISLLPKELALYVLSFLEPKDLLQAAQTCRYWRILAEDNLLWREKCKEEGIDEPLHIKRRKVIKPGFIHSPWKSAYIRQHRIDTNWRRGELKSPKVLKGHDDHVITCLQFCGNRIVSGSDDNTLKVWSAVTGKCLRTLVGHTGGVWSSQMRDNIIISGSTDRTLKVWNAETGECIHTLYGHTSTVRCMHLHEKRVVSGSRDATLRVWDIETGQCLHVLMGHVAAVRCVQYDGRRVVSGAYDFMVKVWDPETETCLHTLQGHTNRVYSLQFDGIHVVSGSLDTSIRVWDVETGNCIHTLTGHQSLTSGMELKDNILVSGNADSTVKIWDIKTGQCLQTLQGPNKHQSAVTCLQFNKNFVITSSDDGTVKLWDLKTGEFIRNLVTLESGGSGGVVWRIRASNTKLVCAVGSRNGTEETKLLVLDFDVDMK
# MITF inh conf = MITF inhibitors, retest of hits, confirmation, biochemical, AlphaScreen, triplicate; shares compounds with MITF inh; AlphaScreen MITF homodimerization, biotin/His-MITF beads; inhibition, % at 2.6 µM; actives 16% (n = 4,700);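 active means inhibition above a cutoff derived from the DMSO control wells, cut at about 28% in these data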;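 further: 0% = MITF dimer wells with DMSO only; inhibitors lower the bead chemiluminescence by keeping MITF from dimerizing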
# AlphaScreen DR = AlphaScreen optical interference compounds, dose response, counter-screen, biochemical, HTS. shares compounds with MITF inh. AlphaScreen optical interference counterscreen, cell-free. IC50, µM. actives 6% (n = 480). AID 1259373, 2018; call rule not given here
# AS interf ctr = AlphaScreen optical interference compounds, counter-screen for MITF inhibitor project, biochemical, triplicate. shares compounds with MITF inh. LysRS AlphaScreen counterscreen, signal interference. inhibition, % at 2.6 µM. actives 7.6% (n = 4,700). AID 1259376, 2018;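 active means inhibition above a cutoff derived from the DMSO control wells, cut at about 30% in these data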
# An asterisk follows results filed as active; nt = no result given. Rows were chosen to be rich in hits. Some 3.5% of all compounds tested hit in one or more screens of this group.
SMILES,GPR151 activ,TEAD-YAP inh,MITF inh,FBW7 act,MITF inh conf,AS interf ctr,others
CCOC(=O)c1ccc(NC(=O)CSc2nnc(NC(=O)C(C)C)s2)cc1,1,-7,-1,0,nt,nt,
O=C(CCc1ccccc1)Nc1nnc(SCCN2CCOCC2)s1,0,1,5,0,nt,nt,
O=C(Nc1nc(-c2ccc(Br)s2)cs1)c1cc(Cl)ccc1[N+](=O)[O-],0,-2,16,0,nt,nt,
CN1CCN(C(=O)C2CCCN(S(=O)(=O)c3ccc(F)cc3)C2)CC1 (stereo not given),1,-5,74*,0,-11,-3,
CCC(c1nnnn1C1CCCC1)N1CCN(C2CCCC2)CC1 (stereo not given),-1,-1,-6,0,nt,nt,
COc1ccc(OC)c(NC(=O)CN(C)CC(=O)Nc2ccccc2Br)c1,0,-6,74*,0,15,17,
Cc1cc(C)cc(C(=O)O/N=C(\N)c2cccnc2)c1,0,-10,56*,0,-20,-2,
Cc1ccc(-n2cc3c(c(C#N)c2=N)CC(C)(C)CC3=O)cc1C,4,-9,14,0,nt,nt,
O=C(Cc1ccc(F)cc1)Nc1cc(Nc2ccccc2-c2nn[nH]n2)c(C(F)(F)F)cn1,-1,-3,2,0,nt,nt,
CCOC(=O)CS(=O)(=O)c1ccc(C(=O)N2CCN(c3cc(C)ccc3C)CC2)cc1[N+](=O)[O-],3,-17,3,0,nt,nt,
CC1=NNC(=O)C1CC(=O)N/N=C/c1cccc2ccccc12 (stereo not given),2,5,-1,0,nt,nt,
CN(CCc1ccccn1)C1CC(=O)N(c2ccccc2)C1=O (stereo not given),-1,-10,-19,0,nt,nt,
COc1ccc(CN2CCN(Cc3ccccc3F)CC2)cc1OC,-2,-6,79*,1,8,6,
COc1ccc(C(CNc2nnnn2-c2ccccc2)N2CCOCC2)cc1 (stereo not given),1,1,51*,0,3,0,
CCC(=O)c1ccccc1OCCN1CCN(C)CC1,-1,7,13,0,nt,nt,
Cc1ccc2nc(N3CCC(NCCc4ccccc4F)CC3)nc(C)c2c1,1,12,73*,0,-12,-7,
O=C1N[C@H](Cc2ccc(O)cc2)C(=O)N2CCN(C(=O)c3cc(F)c(F)cc3F)C[C@H]12,-3,-12,-5,0,nt,nt,
CC(=O)Nc1cccc(Nc2nc3ccccc3n3nnnc23)c1,0,-14,9,0,nt,nt,
O=C(N/N=C/c1cc(Br)ccc1F)c1cccs1,0,-50,-2,0,nt,nt,
Cc1ccc(CN2CCN(c3ccc([N+](=O)[O-])cc3)CC2)s1,0,2,70*,1,-3,3,
c1ccc(CN2CCN(C3CCCC3)CC2)cc1,0,15,75*,0,-5,-10,
Cc1nn(C(=O)c2cccs2)c(N)c1-c1ccccc1,1,-69,6,0,nt,nt,
CCn1c2ccccc2c2cc(CN3CCN(Cc4ccc(C(F)(F)F)cc4)CC3)ccc21,4,-7,54*,0,17,20,
CC1(C)CC(=O)c2cn(-c3ccc(Cl)cc3)c(=N)c(C#N)c2C1,1,-8,55*,0,1,0,
O=C1CCCN1C(=O)CN1CCCCC1,-1,6,52*,0,14,13,
SMILES,GPR151 activ,TEAD-YAP inh,MITF inh,FBW7 act,MITF inh conf,AS interf ctr,others
Cc1cc2nc(C3CCN(Cc4nnnn4Cc4cccs4)CC3)[nH]c2cc1C,1,-3,55*,0,4,14,
Cc1ccc(NC(=O)c2cncc(Br)c2)cc1Cl,0,-17,3,0,nt,nt,
COc1cccc(CC(=O)Nc2nnc(-c3ccco3)c(-c3ccco3)n2)c1,1,-4,63*,-1,80*,15,AlphaScreen DR=>6.5
Clc1c(OCCCN2CCNCC2)ccc2ccccc12,1,-22,51*,0,-13,-7,
COc1cc(CNC2CCCc3ccccc32)cc(OC)c1O (stereo not given),0,18,57*,0,8,18,
CN(C)c1nc(N)nc(CSc2ncc(-c3ccc([N+](=O)[O-])cc3)[nH]2)n1,0,-17,3,0,nt,nt,
c1ccc(CSc2ccc(-c3ccccn3)nn2)nc1,-2,-10,86*,-2,96*,100*,
CCOC(=O)CNS(=O)(=O)c1ccc2[nH]cc(C(=O)O)c(=O)c2c1,1,2,52*,0,13,1,
CC(=O)Nc1ccc(Nc2coc3ccc4c(C)cc(=O)oc4c23)cc1,0,9,12,0,nt,nt,
COc1cccc(CN2CCN(C3CCCCCC3)CC2)c1,0,9,58*,0,6,-7,
O=c1c2ccccc2nc(SCc2ccc(Cl)cc2)n1Cc1ccc2c(c1)OCO2,0,-5,-3,0,nt,nt,
COC(=O)CCN1CCN(S(=O)(=O)c2ccc(OC)cc2)CC1,0,5,60*,0,-9,-4,
COc1ccc(NC(=O)NNC(=O)c2cc(C3CC3)nc3ccccc23)c(OC)c1,1,-2,61*,0,6,20,
O=C(Nc1ccc2oc(-c3cc(Br)ccc3Cl)nc2c1)c1ccc([N+](=O)[O-])o1,1,14,6,0,nt,nt,
O=C(COC(=O)c1ccc([N+](=O)[O-])o1)Nc1ccc2c(c1)OC(F)(F)O2,1,14,82*,0,8,13,
O=C(COC(=O)c1cc(-c2ccco2)nc2ccccc12)NC1CC1,-2,7,51*,0,40*,-3,AlphaScreen DR=>6.9
O=C(c1cccnc1)N1CCN(Cc2ccccc2F)CC1,-1,-1,56*,0,0,-4,
COc1ccccc1/C=N/NC(=O)c1ccccc1Cl,0,-4,24,0,nt,nt,
CC(C)c1ncn(-c2ccc(Nc3nccc(-c4cccc(N5CCOCC5)c4)n3)cc2)n1,0,-2,14,0,nt,nt,
COc1cc(CN2CCN(C(=O)c3cccc(F)c3)CC2)cc(OC)c1O,0,-1,68*,0,-3,6,
Cc1nnc(CNC(=O)c2ccc(-n3cccc3)cc2)o1,1,12,55*,0,55*,16,AlphaScreen DR=>6.5
CCCN1CCN(Cc2csc(Nc3ccc(C)cc3)n2)CC1,0,8,61*,0,9,20,
COc1ccc(N2C(=O)C(F)(F)C2c2ccc(F)cc2)cc1 (stereo not given),2,5,-5,0,nt,nt,
Cc1ccc(C(=O)NC2CC(C)(C)NC(C)(C)C2)c(Cl)c1,2,0,3,0,nt,nt,
O=C(NCCN1CCOCC1)C1CCN(Cc2ccc(Cl)c(Cl)c2)CC1,-1,-2,69*,1,-5,-1,
O=C(Nc1ccc(N2CCOCC2)cc1)c1ccc2nc(Nc3ccccn3)sc2c1,3,-14,70*,0,79*,-18,AlphaScreen DR=>6.8
